Only a selection was taken, and hits are over-represented in it overall.
G9a block: inhibitors of human histone lysine methyltransferase G9a | Q96KQ7 | AID 504332 | Potency, µM (series often up to 102 µM), for the others: at the top dose activity, negative = inhibition, actives largely listed as inhibitors | G9a H3K9 monomethylation, AlphaScreen, 2 h | actives 8.8% (n = 350,000); note: % is set by controls: 0 for no effect and ±100 for the full control effect; nearly all actives have a fitted effect of over 75% in size
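Readings reflect AlphaScreen signal from monomethyl-H3K9 antibody detection. HMT at 20 nM; substrate b-H3K9 500 nM; cofactor SAM 20 uM; 2 h RT reaction; compounds tested as titrations in qHTS with 15 min preincubation.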
VDR inhibitor: vitamin D3 receptor (human) inhibition; P11473; VDR-SRC2-3 peptide fluorescence polarization, 2 h; Potency, µM, for the others: max response, negative = inhibition, hits mostly inhibitors; actives 0.93% (n = 400,000); AID 504847; note: % is set by controls: 0 for no effect and ±100 for the full control effect
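Fluorescence polarization assay of small-molecule disruption of VDR binding to coregulator peptide SRC2-3. Compounds and controls pin-transferred, then read after 2 h incubation at ambient room temperature.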
GRP78 ERSR act: induces the endoplasmic reticulum stress response in human glioma cells; U87-MG GRP78 promoter luciferase reporter, 16 h; Potency, µM, without a hit: at the highest dose activation, most hits filed as activators; actives 0.02% (n = 420,000); AID 602332; note: series mostly up to about 76 µM; % of control where 0% means no effect; nearly all actives have a fitted effect of over 35% in size
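Stably transfected U87-MG human glioma cells carrying a GRP78-based luminescent sensor were seeded at 1000 cells/well, pin-dosed with compounds and incubated 16 h. Luciferase reagent was then added, and end-point luminescence was read after 10 min at room temperature.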
ALOX12 inh: inhibitors of human 12S-lipoxygenase ALOX12 | purified 12hLO, xylenol orange hydroperoxide absorbance | Potency, µM (titrated, usually from 108 µM), without a hit: top-dose activity change, negative = inhibition, actives largely listed as inhibitors | actives 1.1% (n = 580,000) | AID 1671190; note: % is set by controls: 0 for no effect and ±100 for the full control effect
Target sequence (P18054 whole entry, looked up): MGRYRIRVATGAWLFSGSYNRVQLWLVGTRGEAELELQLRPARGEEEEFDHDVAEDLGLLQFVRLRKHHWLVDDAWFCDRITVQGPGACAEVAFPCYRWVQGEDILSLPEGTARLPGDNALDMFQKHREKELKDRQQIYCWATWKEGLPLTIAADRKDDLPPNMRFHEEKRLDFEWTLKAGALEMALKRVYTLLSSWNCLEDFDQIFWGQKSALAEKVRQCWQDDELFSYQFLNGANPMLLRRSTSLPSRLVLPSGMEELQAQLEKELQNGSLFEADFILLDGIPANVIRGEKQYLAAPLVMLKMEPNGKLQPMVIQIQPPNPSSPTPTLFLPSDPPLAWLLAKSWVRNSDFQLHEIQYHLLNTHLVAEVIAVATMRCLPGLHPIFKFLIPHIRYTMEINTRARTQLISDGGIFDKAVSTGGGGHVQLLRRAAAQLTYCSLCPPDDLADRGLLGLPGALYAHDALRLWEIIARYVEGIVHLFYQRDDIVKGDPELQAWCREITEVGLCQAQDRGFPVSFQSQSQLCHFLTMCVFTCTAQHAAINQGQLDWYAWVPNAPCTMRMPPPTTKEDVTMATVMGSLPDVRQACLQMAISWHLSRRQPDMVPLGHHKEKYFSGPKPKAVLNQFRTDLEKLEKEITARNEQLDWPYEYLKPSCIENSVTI
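Purified human 12hLO (150 nM final) in 25 mM Hepes, 0.01% Triton X-100, pH 7.0 was preincubated 15 min at room temperature with compound. Then 40 uM arachidonic acid was added, 30 min. Hydroperoxide was read by Fe-XO absorbance ratio 573/405 nm.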
Sfp PPTase inh: Sfp phosphopantetheinyl transferase inhibition | Q9F4F7 | Biochemical Sfp PPTase activity, qHTS | Potency, µM, inactives show largest response in the series, negative = inhibition, actives largely listed as inhibitors | actives 3.5% (n = 310,000);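 note: the enzyme is Sfp with the accession as filed and its product quenches rhodamine fluorescence; 0% = enzyme reaction without inhibitor and -100% = no enzyme wells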
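Reaction rates are the 30-min fluorescence difference (ex 525, em 598 nm) in wells containing 15 nM Sfp, 5 uM rhodamine-CoA and 12.5 uM BHQ-2-YbbR at pH 7.6 with 10 mM MgCl2.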
Numbers without * were called inactive; [ ] = another dose, or the depositor's remark. Calls come from the whole dose curve; as a rule, active = well fitted curve in the direction sought with a large enough effect; inconclusive = small, poorly fitted or top-dose-only effect, or another doubt; inactive = no such curve, though single readings can be large; an effect the other way counts as inactive or inconclusive. Potency is the fitted concentration of half-maximal effect.

How did O=C(O)c1ccc2c(=O)n(-c3ccc(F)c(Cl)c3)c(=S)[nH]c2c1 do in these assays?
G9a block: inconclusive; VDR inhibitor: 27.6%; GRP78 ERSR act: 1.5%; ALOX12 inh: inconclusive; Sfp PPTase inh: 10.0%

Results for CCSc1nc(N)c2c3c(sc2n1)CCCC3C (stereo not given) ?
ALOX12 inh: -7.4%

Results for Cc1nc2ccccc2nc1SC(C)C(=O)N1CCOCC1 (stereo not given) ?
ALOX12 inh: 3.0%

How did O=C(Nc1ccc(Cl)cc1)c1nccnc1-c1nc2ccccc2s1 do in these assays?
ALOX12 inh: -0.5%

What do the screens show for `COc1ccc(C2CC(c3ccc(Br)cc3)=NN2C(=S)Nc2ccccc2)cc1` (stereo not given)?
G9a block: 2µM*; VDR inhibitor: 1.6%; GRP78 ERSR act: 2.7%; ALOX12 inh: -18.2%; Sfp PPTase inh: -8.3%

Results for O=C1c2cc(N3CCOCC3)nc(-c3ccccc3)c2CN1Cc1ccccc1 ?
ALOX12 inh: -4.6%[176 µM]

Results for CCOC(=O)c1cccn1C1C(=O)N(Cc2ccc(C(F)(F)F)cc2)c2ccccc21 (stereo not given) ?
ALOX12 inh: -11.4%

What do the screens show for `O=S(=O)(c1ccccc1)c1nc(-c2ccc(Cl)cc2)oc1NCCCN1CCOCC1`?
G9a block: 44.7µM*; VDR inhibitor: -9.8%; GRP78 ERSR act: -1.3%; ALOX12 inh: -31.9%

What do the screens show for `CCc1noc(C)c1C(=O)Nc1nc(-c2ccc(OC)c(OC)c2)cs1`?
G9a block: inconclusive; VDR inhibitor: 2.5%; GRP78 ERSR act: -1.6%; ALOX12 inh: inconclusive

Results for Cc1ccc(-c2nn(-c3ccccc3)cc2CN(Cc2ccccc2)C(=O)c2ccco2)o1 ?
G9a block: 31.6µM*; VDR inhibitor: inconclusive; GRP78 ERSR act: -8.2%; ALOX12 inh: inconclusive; Sfp PPTase inh: 17.8µM*

Results for CCN(CC)S(=O)(=O)c1cccc(NC(=O)C2CC(=O)N(c3ccc4c(c3)OCCO4)C2)c1 (stereo not given) ?
G9a block: 50.1µM*; VDR inhibitor: 8.6%; GRP78 ERSR act: -0.7%; ALOX12 inh: -11.4%

What do the screens show for `O=C(NNC(=O)c1cc2cc3ccccc3nc2s1)c1cccc(Cl)c1`?
G9a block: 31.6µM*; VDR inhibitor: 8.7%; GRP78 ERSR act: -3.1%; ALOX12 inh: 0.0%; Sfp PPTase inh: 7.2%

What do the screens show for `NC(=O)c1ccc(OCc2coc(-c3cccc(F)c3)n2)cc1`?
ALOX12 inh: -0.8%

How did O=C(O)CCCNc1cc(N2CCC3(CC2)OCCO3)c2noc3c2c1C(=O)c1ccccc1-3 do in these assays?
G9a block: inconclusive; Sfp PPTase inh: -11.1%

How did CCCCn1c(=O)n(CC(=O)NCC(F)(F)F)c(=O)c2c1ncn2Cc1ccco1 do in these assays?
ALOX12 inh: -38.6%

Results for COc1cccc(/C=C2\Oc3cc(OS(=O)(=O)c4ccc(C)cc4)ccc3C2=O)c1 ?
ALOX12 inh: -32.4%

How did CCc1cccc(NC(=O)Cn2c(=O)c(-c3noc(C)n3)c3n(c2=O)CCCCC3)c1 do in these assays?
ALOX12 inh: -16.7%

Results for COC(=O)[C@@]1(Cc2ccc(F)cc2)[C@H]2c3cc(C(=O)N(C)C)n(C)c3C[C@H]2CN1C(=O)c1ccccc1 ?
ALOX12 inh: -3.4%; Sfp PPTase inh: 5.8%

Results for N#Cc1nc(-c2cccs2)oc1NCc1ccccc1 ?
G9a block: 44.7µM*; VDR inhibitor: -1.2%; GRP78 ERSR act: -0.7%; ALOX12 inh: -14.7%; Sfp PPTase inh: -8.8%

How did O=c1cc(-c2ccncc2)oc2c(-c3ccccc3Oc3ccccc3)nccc12 do in these assays?
ALOX12 inh: 31.6µM*

What do the screens show for `Cc1cc(C)c(CNC(=O)c2nc(-c3ccnn3C)cc3c2ccn3C(C)C)c(=O)[nH]1`?
ALOX12 inh: -23.0%[176 µM]

How did CCOc1ccccc1-n1nnc2c(=O)n(Cc3nc(-c4ccc(OC)cc4OC)no3)cnc21 do in these assays?
ALOX12 inh: -28.8%

Results for CN1c2cccnc2CN(CC2CCCCC2)CC[C@H]1CO ?
ALOX12 inh: 91.9%[176 µM]

Results for O=C(CCS(=O)(=O)c1cc2c3c(c1)CCN3C(=O)CC2)Nc1cccc(Br)c1 ?
G9a block: inconclusive; VDR inhibitor: 12.5%; GRP78 ERSR act: -0.7%; ALOX12 inh: 44.7µM*

Results for C/C(=N\NC(=O)c1ccc(Cl)cc1)c1cccnc1 ?
G9a block: 6.7%; VDR inhibitor: 25.7%; GRP78 ERSR act: 0.5%; ALOX12 inh: -1.4%; Sfp PPTase inh: -1.9%

How did COc1cc(C/C=C/c2ccccc2)c(OC)cc1O do in these assays?
G9a block: inconclusive; VDR inhibitor: 50.1µM*; GRP78 ERSR act: -2.2%; Sfp PPTase inh: -40.1%

What do the screens show for `CC(Oc1ccc(Br)cc1)C(=O)N(C)CC(=O)Nc1ccc(N2CCOCC2)cc1` (stereo not given)?
G9a block: 50.1µM*; VDR inhibitor: -7.5%; GRP78 ERSR act: -4.4%; ALOX12 inh: 12.6%

Results for CC(=O)N1CCc2c(sc(NC(=O)C3COc4ccccc4O3)c2C(N)=O)C1 (stereo not given) ?
VDR inhibitor: inconclusive; GRP78 ERSR act: 10.3%; ALOX12 inh: -29.5%; Sfp PPTase inh: 31.6µM*

Results for COc1ccc2cc([C@H](C)C(=O)N(C)Cc3ccccc3N3CCCC3)ccc2c1 ?
G9a block: 44.7µM*; VDR inhibitor: 15.4%; GRP78 ERSR act: -5.0%; ALOX12 inh: inconclusive; Sfp PPTase inh: -13.8%

What do the screens show for `O=C(CCc1ncc(-c2ccc(F)cc2F)o1)Nc1ccc2c(c1)C(=O)NC2`?
ALOX12 inh: 3.3%

What do the screens show for `OCc1cc2ccc(Br)cc2[nH]1`?
ALOX12 inh: -0.9%

Results for CCCOc1ccc(N2C(=O)CC(NCCNc3ccc([N+](=O)[O-])cn3)C2=O)cc1 (stereo not given) ?
G9a block: 12.6µM*; VDR inhibitor: 2.8%; GRP78 ERSR act: -2.5%; ALOX12 inh: -9.8%; Sfp PPTase inh: -7.0%

How did COCc1cccc(C(=O)NC(C)c2ccc(F)c(F)c2)c1 (stereo not given) do in these assays?
ALOX12 inh: 9.0%

Results for Nc1c2c(nc3ccccc13)N(C1CCCCC1)CC2 ?
G9a block: inconclusive; VDR inhibitor: -0.2%; GRP78 ERSR act: -7.6%; ALOX12 inh: inconclusive; Sfp PPTase inh: -56.2%

How did COCCCNCCCCSc1ccc(Cl)cc1 do in these assays?
G9a block: 3.55µM*; VDR inhibitor: -8.5%; GRP78 ERSR act: -3.3%; ALOX12 inh: inconclusive; Sfp PPTase inh: -7.6%

How did CCc1nc(Nc2ccccc2)c2nnn(Cc3ccccc3)c2n1 do in these assays?
G9a block: 53.7%; VDR inhibitor: 11.3%; GRP78 ERSR act: -0.5%; ALOX12 inh: -2.3%; Sfp PPTase inh: 35.5µM*

Source: PubChem BioAssay
